Assay outcomes from PubChem.
DT40 TDP1 CPT – growth inhibition of DT40 Tdp1-/-;hTDP1 cells with camptothecin (screen for TDP1 inhibitors) | chicken DT40 Tdp1-/-;hTDP1 cells + 20 nM CPT, ATP luminescence, 48 h | Potency, µM (series often up to 46.2 µM), for inactives: at the top dose activity change, negative = growth inhibition, hits mostly inhibitors | hit rate 12% among 420,000; further: on the % scale 0 is the no-effect control and ±100 the full control effect; nearly all actives have a fitted effect of over 55% in size
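Cell growth measured by CellTiter-Glo luminescence after a minimum 48 h, 37 C compound exposure with 20 nM CPT in Tdp1-knockout DT40 cells stably expressing hTDP1, seeded 400/well; qHTS titration format.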
HepG2 viability – kills HepG2 cells in TGF-b inhibitor counter-screen. Potency, µM (highest dose often 46.1 µM), inactives show at the highest dose activity change, negative = cytotoxicity, actives largely listed as cytotoxic. hit rate 0.76% among 410,000. HepG2 CAGA-GFP viability, ATP luminescence, 18 h. AID 588856
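CellTiter-Glo luminescence gave cytotoxicity after 18 hours at 37 degrees C. The cells were HepG2 CAGA-GFP in 1% FBS DMEM, stimulated with 500 pg/mL TGF-beta after compound addition. %Activity was normalised to no-cell wells (complete cell-killing) and DMSO (no toxicity), and curves were fitted and classified.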
S2 tox – viability counter-screen for ATXN expression inhibitors; S2 cells (HEK-293 line with an ATXN2-luciferase reporter) viability, CellTiter-Fluor protease fluorescence, 24 h; hit rate 0.49% among 400,000; Potency, µM (top dose mostly 56.7 µM), usual class: cytotoxic; AID 651635; further: nearly all actives have a fitted effect of over 40% in size
TGFb SMAD3 inh – TGF-b pathway inhibition. HepG2 CAGA-GFP TGF-b/SMAD3 reporter, GFP fluorescence, 18 h; TGF-beta stimulated, 500 pg/mL final. Potency, µM (titrated, usually from 46.1 µM), inactives show at the top dose activity, negative = inhibition, usual class: inhibitors. hit rate 1.2% among 410,000. AID 588855; further: on the % scale 0 is the no-effect control and ±100 the full control effect; nearly all actives have a fitted effect of over 65% in size
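Smad-responsive CAGA-GFP expression was quantified in HEPG2 cells exposed to compounds and 500 pg/mL final TGF-beta for 18 h at 37 degrees C; unstimulated wells defined full inhibition.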
DT40 TDP1 no CPT – qHTS for Inhibitors of human tyrosyl-DNA phosphodiesterase 1 (TDP1): qHTS in cells in absence of CPT; AID 686978, 2013; Potency, µM (series often up to 46.2 µM), inactives show at the top dose activity change, negative = growth inhibition, most hits filed as inhibitors; hit rate 15% among 420,000; DT40 Tdp1-/- hTDP1 cells, no CPT, ATP luminescence, 48 h; further: on the % scale 0 is the no-effect control and ±100 the full control effect; nearly all actives have a fitted effect of over 55% in size
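Cells were dispensed at 400 per well, compounds added by pin tool, plates incubated ≥48 hr at 37 °C, then CellTiter-Glo added for 30 min at room temperature before luminescence reading. Line: DT40 Tdp1-/- complemented with hTDP1; camptothecin omitted.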
ATXN2 expr inh – ATXN2 expression inhibition; HEK-293 ATXN2-luciferase reporter, luminescence, 24 h; Potency, µM (highest dose often 57 µM), inactives show at the top dose activity change, negative = inhibition, hits mostly inhibitors; hit rate 0.72% among 360,000; AID 1745845; further: on the % scale 0 is the no-effect control and ±100 the full control effect; nearly all actives have a fitted effect of over 55% in size
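ATXN2-luciferase reporter cells (luciferase flanked by upstream and downstream ATXN2 gene portions) were treated 24 h at 37 °C with compounds at up to 57 uM. SteadyGlo luminescence gave expression; GF-AFC fluorescence gave viability.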
Active calls of the source: *; i = inactive; ? = inconclusive; . = not tested or not shown; [ ] = remark or other dose. Sampled rows, rich in hits. Any-hit rate of the full collection: about 17%. The call rests on the fitted dose curve; in most records, active means well fitted curve in the direction sought with a large enough effect; inconclusive means small, poorly fitted or top-dose-only effect, or another doubt; inactive means no such curve, though single readings can be large; an effect the other way counts as inactive or inconclusive. Potency means the concentration at half of the fitted maximal effect.

SMILES | DT40 TDP1 CPT | HepG2 viability | S2 tox | TGFb SMAD3 inh | DT40 TDP1 no CPT | ATXN2 expr inh
COc1ccc2nc(NC(=O)CCc3cc(OC)c(OC)c(OC)c3)sc2c1 | ? | -4.5% | i | -8.3% | 20.6µM* | -21.3%
O=C(NCC1(N2CCOCC2)CCCCC1)c1cnn(-c2nccc(-c3ccco3)n2)c1C1CC1 | ? | . | i | . | ? | .
Cn1c(=O)[nH]c(=O)c2c1nc(SCC(N)=O)n2Cc1cccc(Br)c1 | -12.4% | -17.9% | i | -6.8% | -11.0% | 46.5%
CCOc1ccc2nc(NC(=O)c3ccco3)sc2c1 | ? | -52.3% | i | -5.8% | ? | -28.8%
Cc1cccc(C)c1NC(=O)C(C1CC1)n1c(-c2ccc(C(F)(F)F)cc2)nc2ccccc21 (centres undefined) | ? | . | . | . | 18.4µM* | .
Cc1cc(N2CCCC2=O)ccc1S(=O)(=O)NC1CCCCC1 | ? | 10.9% | i | -1.6% | 20.6µM* | -19.0%
Cc1cc(C)nc(N/N=C/c2ccc(N3CCOCC3)cc2)n1 | ? | -1.0% | i | -2.9% | -16.0% | -14.6%
O=C(O)C(C1CCCCC1)C1(O)CCCC1 (centres undefined) | 0.8% | -76.8% | i | 1.2% | -3.8% | 4.6%
C=CCNc1oc(-c2cccs2)nc1S(=O)(=O)c1ccccc1 | -0.9% | -6.5% | i | -4.6% | -2.9% | -24.1%
CC(CNC(=O)C1CCN(C(=O)N2CCOc3ccc(Cl)cc32)CC1)c1ccccc1 (centres undefined) | ? | -31.4% | . | ? | 16.4µM* | .
O=C(N/N=C/c1cccc(O)c1)c1csc2ccccc12 | ? | -24.7% | i | -7.7% | 0.651µM* | 23.5%
CN(C)c1ccc(CC(=O)N2CCCCC2c2cc(C(=O)Nc3cccc4c3CCCC4)no2)cc1 (centres undefined) | 25.9µM* | -25.4% | i | -0.9% | ? | -13.9%
Cc1nn(-c2ccccc2)c2c1C(c1ccc(Br)s1)C(C#N)=C(N)O2 (centres undefined) | ? | -19.8% | i | -24.1% | 11.6µM* | .
CCOC(=O)N1CCc2c(sc(NCc3cccs3)c2C(=O)Nc2cc(OC)ccc2OC)C1 | ? | -0.1% | . | ? | ? | .
COC[C@H]1CCCN1c1ccc2c(c1)O[C@@H](COCc1ccccc1)CN([C@@H](C)c1ccccc1)S2(=O)=O | 10.3µM* | . | i | . | 7.31µM* | -6.7%
Cc1ccc(NC(=O)CC2SC3=NCCCN3C2=O)c(C)c1 (centres undefined) | 9.2µM* | -5.1% | i | -3.8% | 16.4µM* | 4.5%
CCC(=O)NC(c1cc(Cl)c2ccccc2c1O)C(C)C (centres undefined) | . | -19.4% | i | ? | . | -7.2%
c1ccc2[nH]c(CSc3nnc(-c4ccncc4)o3)nc2c1 | ? | -7.4% | i | -4.4% | ? | -1.8%
CCOC(=O)c1cccc(NC(=O)c2cc3ccccc3o2)c1 | 8.2µM* | -49.8% | i | -13.6% | ? | .
Cc1nn(CC(=O)NCCCN2CCN(Cc3ccccc3)CC2)c(=O)c2cc(-c3ccccc3)nn12 | ? | 1.3% | i | -10.1% | 20.6µM* | .
O=C(O)c1ccc(CN2C[C@@H](CO)O[C@@H](n3cnc4c(NCc5ccco5)ncnc43)C2)cc1 | 9.1% | 0.3% | i | 2.1% | 3.4% | 17.8%
O=C(NCCc1csc(-c2ccc(F)cc2)n1)c1c(F)cccc1Cl | 23.1µM* | -34.6% | i | -16.2% | ? | -24.0%
O=C(NC(=S)Nc1ccc2c(c1)OCCO2)c1cccc(Br)c1 | 14.6µM* | -24.0% | ? | ? | ? | 75.5%
COc1cccc(NC(=O)Nc2cc(Cl)ccc2C)c1 | ? | -3.9% | i | -13.0% | ? | .
CCN(CCc1ccccc1)c1ccc2c(c1)C1CC2CCN1Cc1ccccc1 (centres undefined) | 6.51µM* | 0.1% | ? | 0.5% | 5.8µM* | -10.0%
SMILES | DT40 TDP1 CPT | HepG2 viability | S2 tox | TGFb SMAD3 inh | DT40 TDP1 no CPT | ATXN2 expr inh
COc1ccc(NC(=O)C(=O)NCCC2CCCCN2S(=O)(=O)c2ccccc2)cc1 (centres undefined) | 4.11µM* | -37.2% | i | -23.2% | 2.91µM* | -23.4%
COCCNc1nc(Nc2ccc(Cl)cc2F)c2sccc2n1 | 13µM* | -14.8% | ? | 14.6% | 16.4µM* | ?
CCN(CC)S(=O)(=O)c1ccc(NC(=O)c2ccc(Sc3nncn3C)c([N+](=O)[O-])c2)cc1 | ? | -21.1% | i | -18.9% | ? | 2.1%
O=C(CN1C(=O)NC(c2ccccc2)(c2ccccc2)C1=O)NCCNCCO | -15.5% | 0.9% | i | 0.1% | 10.2% | -15.2%
Cc1cc(NC(=O)COC(=O)c2ccccc2OCCOc2ccccc2)ccc1Br | -9.1% | . | . | . | ? | .
CC(C)c1ncc(C(O)c2cccc3ccccc23)n1C (centres undefined) | ? | -1.1% | i | -17.9% | ? | -11.0%
COc1ccc(-n2nc(C(=O)NCC(=O)NCC3COc4ccccc4O3)c3ccccc3c2=O)cc1 (centres undefined) | ? | 2.6% | ? | ? | ? | -13.2%
COc1ccc(S(=O)(=O)N2CCOCC2)cc1N=Nc1sc(N)nc1-c1ccccc1 | -29.7% | -18.4% | i | 1.4% | 2.31µM* | -17.8%
COc1ccc(CN2COc3ccc4c(oc(=O)c5ccccc54)c3C2)cc1OC | -14.8% | -5.2% | i | 7.0% | -7.9% | -6.4%
N#Cc1c(N2CCN(C(=O)c3ccco3)CC2)nc(-c2ccccc2)c2c1CCCC2 | 25.9µM* | -2.0% | ? | ? | ? | ?
CCOC(=O)Cn1nc(C)c(NC(=O)c2ccc(Cl)c([N+](=O)[O-])c2)c1C | -24.1% | 6.0% | i | -7.4% | ? | -19.1%
CCCCNC(=O)c1ccc2c(c1)N=C(CC)c1ccccc1S2 | 4.11µM* | 0.1% | ? | -20.3% | 4.61µM* | -22.6%
COc1ccc(/C=C/C(=O)c2ccc3ccccc3c2O)cc1CN1CCOCC1 | ? | -44.0% | . | -12.2% | 18.4µM* | -25.9%
COCn1ccnc1C(=O)c1ccco1 | -2.2% | -10.5% | i | -4.8% | -0.5% | .
Cc1ccc(C)c(N2CCN(C(=O)CN(C)S(=O)(=O)c3ccc4c(c3)CCC(=O)N4)CC2)c1 | ? | -14.7% | i | -9.1% | 16.4µM* | -19.7%
COc1cccc(-c2cc(=O)c3cc(NC(C)=O)ccc3[nH]2)c1 | ? | -21.5% | i | ? | 16.4µM* | 5.9%
Cc1cc(N2CCCC2=O)ccc1S(=O)(=O)N1CCOCC1 | 2.5% | 5.8% | i | -0.9% | ? | -22.0%[11.3 µM]
